Assay outcomes deposited in PubChem by The Scripps Research Institute Molecular Screening Center.
In the library only some 3.5% were active in any assay of this set; here they are far more common.
MITF primary: human MITF inhibition, primary screen; inhibition, % at 2.6 µM; AlphaScreen MITF homodimerization, bead proximity signal; O75030; actives 0.91% (n = 650,000); AID 1259374; in the data active means inhibition above about 50%
Target sequence (O75030 whole entry, looked up): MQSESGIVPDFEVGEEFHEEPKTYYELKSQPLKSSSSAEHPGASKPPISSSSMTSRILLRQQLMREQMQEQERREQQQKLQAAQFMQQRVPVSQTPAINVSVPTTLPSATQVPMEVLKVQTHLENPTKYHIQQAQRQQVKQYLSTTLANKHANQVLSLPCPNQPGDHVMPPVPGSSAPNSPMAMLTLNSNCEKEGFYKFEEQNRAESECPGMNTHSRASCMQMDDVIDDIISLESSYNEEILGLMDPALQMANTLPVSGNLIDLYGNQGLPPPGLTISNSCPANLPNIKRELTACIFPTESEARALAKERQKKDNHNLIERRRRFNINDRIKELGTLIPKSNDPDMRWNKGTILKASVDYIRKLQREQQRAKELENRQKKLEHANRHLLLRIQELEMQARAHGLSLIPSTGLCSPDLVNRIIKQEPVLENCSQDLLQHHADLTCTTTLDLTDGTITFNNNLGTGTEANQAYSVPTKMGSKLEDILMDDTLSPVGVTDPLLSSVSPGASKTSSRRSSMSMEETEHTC
FBW7 act: activators of human E3 ligase FBW7; Q969H0; AlphaScreen FBW7–phospho-cyclin E peptide binding, activator screen; normalized activity (activation), % at 26.1 µM; actives 0.13% (n = 650,000); in the data active means normalized activity above about 1.9%;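 further: purified mutant Fbw7 with reduced substrate affinity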
TEAD-YAP block: TEAD-YAP interaction inhibition. HEK-TIYL cells, TEAD-Gal4/YAP UAS-luciferase luminescence. inhibition, % at 9.12 µM. actives 1.4% (n = 640,000). AID 1259422; in the data active means inhibition above about 32%
GPR151 ag: human GPR151 activation; Q8TDV0; PathHunter beta-arrestin GPR151 cells, luminescence; activation, % at 11.2 µM; actives 1% (n = 650,000); in the data active means activation above about 4.9%
A number is an active result; . = inactive; / = no result given.

SMILES	MITF primary	FBW7 act	TEAD-YAP block	GPR151 ag
N#CCn1c(=O)n(Cc2ccccc2Cl)c(=O)c2cccnc21	.	.	.	.
COc1cc(/C=N/NC(=O)c2nc3nc(C)cc(C)n3n2)ccc1O	.	.	.	.
CC(C)(C)OC(=O)N/N=C/c1ccc(Br)cc1	.	.	.	.
O=C(O)c1nn(C23CC4CC(CC(C4)C2)C3)cc1[N+](=O)[O-]	.	.	.	.
COc1ccc(C(=O)Nc2cc3nn(-c4ccc(C)cc4)nc3cc2C)cc1OC	.	.	.	.
CN1CCN(C(CNS(=O)(=O)c2cccc(F)c2)c2ccc3c(c2)CCN3C)CC1 (centres undefined)	59	.	.	.
COc1ccc(CN2CCN(S(=O)(=O)c3ccc(NC(C)=O)cc3)CC2)cc1OCc1ccccc1	.	.	35	.
O=C(Cc1ccccc1)NC(c1ccccc1Cl)c1ccc2cccnc2c1O (centres undefined)	.	.	84	.
Cc1ccc(Cl)c(OCCN2CCNCC2)c1	.	.	.	.
O=c1cc2oc3cc(O)c(O)cc3c(-c3ccc([N+](=O)[O-])o3)c-2cc1O	106	.	.	.
COc1cc(OCc2cccc(C(=O)O)c2)ccc1C=C1C(=O)NC(=S)NC1=O	.	.	85.5	.
Cc1cc(NCCc2ccc(O)cc2)nc(-c2ccc(N3CCN(C)CC3)cc2)n1	.	.	52.8	.
COC(=O)c1c(C)oc2ccc(N(C(C)=O)S(=O)(=O)c3ccc(C)cc3)cc12	.	.	.	.
Nc1cc(N)nc(SCC(=O)NCCOc2ccccc2)n1	.	2.2	.	.
CCCCSc1nnc(-c2ccc3c(c2)OCO3)n1C	.	2.1	.	.
Oc1ccc(/C=C/c2nc3ccccc3s2)cc1	.	.	73	.
COc1cccc(C2C3=C(NCCN=C3c3ccc(Cl)cc3)C(=O)N2c2ccccc2)c1 (centres undefined)	.	.	58	.
Cc1cc(C(=O)CSc2nc(N)cc(=O)[nH]2)c(C)n1Cc1cccs1	.	.	.	.
Fc1cccc(/C=N/Nc2ncnc3nc[nH]c23)c1	.	.	.	.
O=C(O)c1ccccc1C(=O)NC1=NCCS1	.	.	.	.
Cn1cc(-c2ccc3cnc(Nc4ccc(-n5cnc(-c6ccccn6)n5)cc4)nc3c2)cn1	.	.	95.6	.
COCCCN1C(=O)c2[nH]nc(-c3ccccc3O)c2C1c1cccc(O)c1 (centres undefined)	.	.	.	.
COc1ccccc1C(NC(=O)Cc1ccccc1)c1ccc2cccnc2c1O (centres undefined)	.	.	.	.
COc1ccc(C(=O)Nc2cccc(-c3cn4c(n3)SCC4)c2)cc1OC	.	.	.	.
COc1ccc(CCNc2nc(-c3cccc(N)c3)ncc2C)cc1	.	.	44	.
SMILES	MITF primary	FBW7 act	TEAD-YAP block	GPR151 ag
COC(=O)C(C)CN1CCc2ccccc2C1 (centres undefined)	.	.	.	.
CCOC(=O)CCN(Cc1ccccc1F)S(=O)(=O)c1ccc(Br)cc1	.	.	.	.
O=C(c1ccccc1F)N1CCCC(c2ccnc3ncnn23)C1 (centres undefined)	.	.	.	.
CC(C)n1cnc2c(Nc3ccc(N4CCOCC4)cc3)nc(Nc3cnccn3)nc21	.	.	32.3	.
Cc1cccc(Oc2nc3ccccn3c(=O)c2/C=C(\C#N)C(=O)N2CCOCC2)c1C	.	.	42	.
CONC(=O)Nc1ccccc1[N+](=O)[O-]	.	.	.	.
COC(=O)c1nn(-c2ccc3c(c2)CCN3C(C)=O)cc1O	.	.	94	.
COc1ccc(CCN2C(=O)CSC2c2ccc(C(C)C)cc2)cc1OC (centres undefined)	.	.	40	.
CC1=C(C#N)C(c2cc(Cl)ccc2OC(F)F)C(C#N)=C(C)N1	.	.	44	.
COCCn1c(=O)[nH]c2cc(C(=O)NCCCN3CCCCC3C)ccc2c1=O (centres undefined)	.	.	.	.
O=C(c1cc([N+](=O)[O-])ccc1NCC1CCCO1)N1CCCc2ccccc21 (centres undefined)	.	.	.	.
Nc1nc(Nc2ccc3c(c2)OCO3)cc(Nc2nccc3ccccc23)n1	.	.	36	.
CCc1ccccc1OC[C@@H](O)CNC1CCCc2ccccc21 (some centres undefined)	.	.	/	.
CN(C)c1ccc(C(CNC(=O)Cc2ccc(F)cc2)N2CCN(c3ccccc3)CC2)cc1 (centres undefined)	72	.	.	.
COc1ccc(/C=C2\SC(=S)NC2=O)cc1O	.	.	.	.
O=C(Nc1cc(C(F)(F)F)ccc1Cl)C1C2CC3OC(=O)C1C3C2 (centres undefined)	.	.	.	.
